Calls of active or inactive are those of the source. Rule for the calls: active = hit-call score of the fitted dose curve at least 0.9, where 1 is the maximum; inactive = score below 0.9.

Read-out in the first test: Cyclin D2 (CCND2), CCND2 (gene 894)
Briefly: LTEA_HepaRG_CCND2: Life Technologies and Expression Analysis (LTEA) Assay for Cyclin D2 (CCND2) using HepaRG (AID 2283449).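 Note: CCND2 transcript measured by TaqMan qRT-PCR and normalised to three housekeeping genes.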 As to conditions: mRNA level, 48 h; actives raise or lower the signal. The method, boiled down: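 Differentiated human HepaRG cells were exposed for 48 h in serum-free induction medium to eight half-log concentrations topping at 100 uM (0.5% DMSO vehicle). CCND2 mRNA was quantified by TaqMan qRT-PCR, normalised to ACTB, GAPDH and POLR2A, and fitted bidirectionally against DMSO.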
As for `CCOC(=O)c1ccc(O)cc1`, the molecule was classed as inactive.
Turning to `O=C(c1ccccc1)C1CCCCC1`, the molecule was classed as inactive.
As to `C=CCOC(Cn1ccnc1)c1ccc(Cl)cc1Cl` (stereo not drawn), the outcome was inactive.
For `CC(C)CCCCCCc1ccc(O)cc1`, the outcome was inactive.
As to `N[C@@H](Cc1cc(I)c(Oc2ccc(O)c(I)c2)c(I)c1)C(=O)O`, the outcome was inactive.
On to `COc1c(Cl)ccc(Cl)c1C(=O)O`, for which the molecule was classed as inactive.
Regarding `CCC(C)OC(=O)N1CCCCC1CCO` (stereo not drawn), the outcome was inactive.
On the same count and under the same terms, for `CC(C)(C)[C@@H](O)[C@@H](Cc1ccc(Cl)cc1)n1cncn1` the value was “inactive”; for `OB(O)O`, “inactive”; for `CC(=O)[C@H]1CC[C@H]2[C@@H]3CCC4=CC(=O)CC[C@]4(C)[C@H]3CC[C@]12C`, “inactive”.
For `CCCCC(CC)CN1C(=O)C2C3C=CC(C3)C2C1=O` (stereo not drawn), the call was inactive.
For `CCN(Cc1c(F)cccc1Cl)c1c([N+](=O)[O-])cc(C(F)(F)F)cc1[N+](=O)[O-]`, the call was inactive.
In the case of `C[C@]12C[C@H](O)[C@H]3[C@@H](CCC4=CC(=O)CC[C@@]43C)[C@@H]1CC[C@@H]2C(=O)CO`, the outcome was inactive.
On to `CCOC(=O)COc1cc(-n2ncc(C(F)(F)F)c(C)c2=O)c(F)cc1Cl`, for which the result was inactive.
Same read-out and setting: for `Oc1ccc(C(c2ccc(O)cc2)C(Cl)(Cl)Cl)cc1` the value was “inactive”; for `CCCOC(=O)c1ccc(C(=O)OCCC)nc1`, “inactive”; for `CCCCC(CC)COC(=O)c1ccccc1C(=O)O` (stereo not drawn), “inactive”.
As for `CCSC(=O)N(CC(C)C)CC(C)C`, the molecule was called inactive.
In the case of `CCOC(=O)C(C)Oc1ccc(Oc2cnc3cc(Cl)ccc3n2)cc1` (stereo not drawn), the molecule was classed as inactive.

Read-out in a further test: Cyclin Dependent Kinase Inhibitor 1A (CDKN1A), CDKN1A (gene 1026)
As to the kind of experiment: LTEA_HepaRG_CDKN1A: Life Technologies and Expression Analysis (LTEA) Assay for Cyclin Dependent Kinase Inhibitor 1A (CDKN1A) using HepaRG (AID 2283450). As to conditions: mRNA level, 48 h; actives raise or lower the signal. The method, boiled down:
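Differentiated HepaRG cells in serum-free induction medium, exposed 48 h in duplicate to eight half-log concentrations up to 100 uM in 0.5% DMSO. mRNA measured by TaqMan qRT-PCR, normalized to ACTB, GAPDH, POLR2A; bidirectional fit versus DMSO.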
As to `CCOC(=O)c1ccc(O)cc1`, the result was inactive.
Turning to `CCCN(CCC)c1c([N+](=O)[O-])cc(C(F)(F)F)c(N)c1[N+](=O)[O-]`, the call was inactive.
For `O=C(c1ccccc1)C1CCCCC1`, the molecule was classed as inactive.
`C=CCOC(Cn1ccnc1)c1ccc(Cl)cc1Cl` (stereo not drawn): the AC50 was 28.6 µM (active).
Take `CC(C)CCCCCCc1ccc(O)cc1`: the result was inactive.
Take `COCCO`: the result was inactive.
`N[C@@H](Cc1cc(I)c(Oc2ccc(O)c(I)c2)c(I)c1)C(=O)O`: the call was inactive.
With `COc1c(Cl)ccc(Cl)c1C(=O)O`, the call was inactive.
With `CCC(C)OC(=O)N1CCCCC1CCO` (stereo not drawn), the molecule was classed as inactive.
Same read-out and setting: for `CC(C)(C)[C@@H](O)[C@@H](Cc1ccc(Cl)cc1)n1cncn1` the value was “inactive”.
Regarding `O=C(O)C1(C(=O)Nc2ccc(Cl)cc2Cl)CC1`, the molecule was classed as inactive.
Still for that read-out and setting: to `OB(O)O` belongs “inactive”.
On to `CC(=O)[C@H]1CC[C@H]2[C@@H]3CCC4=CC(=O)CC[C@]4(C)[C@H]3CC[C@]12C`, for which the concentration at half-maximal activity (AC50) was 16.8 µM (active).
`CCCCC(CC)CN1C(=O)C2C3C=CC(C3)C2C1=O` (stereo not drawn): the concentration at half-maximal activity (AC50) was 77.1 µM (active).
Consider `CCN(Cc1c(F)cccc1Cl)c1c([N+](=O)[O-])cc(C(F)(F)F)cc1[N+](=O)[O-]`, for which the call was inactive.
On to `C[C@]12C[C@H](O)[C@H]3[C@@H](CCC4=CC(=O)CC[C@@]43C)[C@@H]1CC[C@@H]2C(=O)CO`, for which the result was inactive.
Turning to `C#CCOC(=O)[C@@H](C)Oc1ccc(Oc2ncc(Cl)cc2F)cc1`, the outcome was inactive.
With `Cc1nn(C)c(Oc2ccccc2)c1C=NOCc1ccc(C(=O)OC(C)(C)C)cc1`, the AC50 is 6.99 µM (active).
As to `CCOC(=O)C(C)Oc1ccc(Oc2nc3ccc(Cl)cc3o2)cc1` (stereo not drawn), the result was inactive.
`CCOC(=O)COc1cc(-n2ncc(C(F)(F)F)c(C)c2=O)c(F)cc1Cl`: the molecule was classed as inactive.
For `Oc1ccc(C(c2ccc(O)cc2)C(Cl)(Cl)Cl)cc1`, the molecule was classed as inactive.
As to `c1ccc(Nc2ccccc2)cc1`, the molecule was called inactive.
For the molecule `CCCOC(=O)c1ccc(C(=O)OCCC)nc1`, the outcome was inactive.
Same read-out and setting: to `CCCCC(CC)COC(=O)c1ccccc1C(=O)O` (stereo not drawn) belongs “inactive”.
On to `CCSC(=O)N(CC(C)C)CC(C)C`, for which the molecule was called inactive.
As for `CCCCOC(=O)C(C)Oc1ccc(Oc2ccc(C(F)(F)F)cn2)cc1` (stereo not drawn), the call was inactive.
Same read-out and setting: for `CCOC(=O)C(C)Oc1ccc(Oc2cnc3cc(Cl)ccc3n2)cc1` (stereo not drawn) the value was “inactive”.

Read-out in another test: Cyclin D1 (CCND1), CCND1 (gene 595)
As to the kind of experiment: LTEA_HepaRG_CCND1: Life Technologies and Expression Analysis (LTEA) Assay for Cyclin D1 (CCND1) using HepaRG (AID 2283451).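 For AC50: TaqMan qRT-PCR transcript level normalised to ACTB GAPDH and POLR2A housekeeping genes.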 The conditions noted are these: mRNA level, 48 h; actives raise or lower the signal. The method, boiled down: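 Differentiated HepaRG cells exposed 48 h in serum-free induction medium to eight half-log concentrations from 100 uM top, 0.5% DMSO, duplicates. CCND1 mRNA measured by Fluidigm TaqMan qRT-PCR, normalised to ACTB, GAPDH, POLR2A; bidirectional fit.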
`CCOC(=O)c1ccc(O)cc1`: the outcome was inactive.
With `CCCN(CCC)c1c([N+](=O)[O-])cc(C(F)(F)F)c(N)c1[N+](=O)[O-]`, the molecule was classed as inactive.
For `O=C(c1ccccc1)C1CCCCC1`, the result was inactive.
Turning to `C=CCOC(Cn1ccnc1)c1ccc(Cl)cc1Cl` (stereo not drawn), the AC50 is 90.5 µM (active).
Consider `CC(C)CCCCCCc1ccc(O)cc1`, for which the molecule was called inactive.
For `COCCO`, the molecule was classed as inactive.
As for `N[C@@H](Cc1cc(I)c(Oc2ccc(O)c(I)c2)c(I)c1)C(=O)O`, the call was inactive.
Consider `COc1c(Cl)ccc(Cl)c1C(=O)O`, for which the result was inactive.
Turning to `CCC(C)OC(=O)N1CCCCC1CCO` (stereo not drawn), the result was inactive.
`CC(C)(C)[C@@H](O)[C@@H](Cc1ccc(Cl)cc1)n1cncn1`: the molecule was classed as inactive.
Turning to `O=C(O)C1(C(=O)Nc2ccc(Cl)cc2Cl)CC1`, the half-maximal activity concentration (AC50) is 83.3 µM (active).
Consider `OB(O)O`, for which the molecule was classed as inactive.
Regarding `CC(=O)[C@H]1CC[C@H]2[C@@H]3CCC4=CC(=O)CC[C@]4(C)[C@H]3CC[C@]12C`, the molecule was classed as inactive.
Regarding `CCCCC(CC)CN1C(=O)C2C3C=CC(C3)C2C1=O` (stereo not drawn), the molecule was classed as inactive.
With `CCN(Cc1c(F)cccc1Cl)c1c([N+](=O)[O-])cc(C(F)(F)F)cc1[N+](=O)[O-]`, the outcome was inactive.
With `C[C@]12C[C@H](O)[C@H]3[C@@H](CCC4=CC(=O)CC[C@@]43C)[C@@H]1CC[C@@H]2C(=O)CO`, the call was inactive.
Turning to `C#CCOC(=O)[C@@H](C)Oc1ccc(Oc2ncc(Cl)cc2F)cc1`, the result was inactive.
With `Cc1nn(C)c(Oc2ccccc2)c1C=NOCc1ccc(C(=O)OC(C)(C)C)cc1`, the AC50 was 83.9 µM (active).
As for `CCOC(=O)C(C)Oc1ccc(Oc2nc3ccc(Cl)cc3o2)cc1` (stereo not drawn), the result was inactive.
For `CCOC(=O)COc1cc(-n2ncc(C(F)(F)F)c(C)c2=O)c(F)cc1Cl`, the molecule was classed as inactive.
Consider `Oc1ccc(C(c2ccc(O)cc2)C(Cl)(Cl)Cl)cc1`, for which the AC50 is 89.2 µM (active).
As for `c1ccc(Nc2ccccc2)cc1`, the molecule was called inactive.
`CCCOC(=O)c1ccc(C(=O)OCCC)nc1`: the call was inactive.
As for `CCCCC(CC)COC(=O)c1ccccc1C(=O)O` (stereo not drawn), the call was inactive.
The same measure, in the same setting: for `CCSC(=O)N(CC(C)C)CC(C)C` the value was “inactive”.
In the case of `CCCCOC(=O)C(C)Oc1ccc(Oc2ccc(C(F)(F)F)cn2)cc1` (stereo not drawn), the outcome was inactive.
As to `CCOC(=O)C(C)Oc1ccc(Oc2cnc3cc(Cl)ccc3n2)cc1` (stereo not drawn), the outcome was inactive.

In general, AC50 refers to the concentration at which the activity in the assay is half-maximal.

The record behind these values is PubChem BioAssay (EPA / NIEHS).
